Source: PubChem BioAssay (The Scripps Research Institute Molecular Screening Center)
An excerpt weighted towards active compounds, which were near 2.3% of everything screened.
CHRM1 agonist = human M1 muscarinic receptor agonism | P11229 | CHO-K1 hM1, Fluo-8 calcium fluorescence, agonist mode; 0% DMSO, 100% acetylcholine EC100 | activation, % at 3 µM | 0.33% of 360,000 active | AID 588814;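 active = activation above the run's mean compound activation plus 3 SD, cut at about 16% in these data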;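 also: peak over basal fluorescence ratio within a 140 s kinetic read after compound addition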
Target sequence (P11229 whole entry, looked up): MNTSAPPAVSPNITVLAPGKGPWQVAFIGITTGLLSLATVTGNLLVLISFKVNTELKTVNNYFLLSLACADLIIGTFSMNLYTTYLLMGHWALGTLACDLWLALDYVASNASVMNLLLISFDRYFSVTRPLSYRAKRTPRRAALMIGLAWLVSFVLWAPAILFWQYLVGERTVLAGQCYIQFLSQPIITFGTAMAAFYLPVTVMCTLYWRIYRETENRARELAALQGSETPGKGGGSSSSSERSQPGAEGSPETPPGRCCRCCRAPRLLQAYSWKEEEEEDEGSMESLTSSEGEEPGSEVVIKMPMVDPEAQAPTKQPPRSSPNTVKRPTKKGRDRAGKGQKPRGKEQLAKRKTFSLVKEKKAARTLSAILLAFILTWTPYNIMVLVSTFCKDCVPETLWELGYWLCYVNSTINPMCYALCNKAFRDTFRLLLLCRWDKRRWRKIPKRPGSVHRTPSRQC
CHO-K1 Ca ag = counter-screen for M1 agonists: effect in parental CHO-K1 cells; 0.48% of 360,000 active; activation, % at 3 µM; Fluo-8 calcium fluorescence; scaled to maximal ATP response, vehicle zero; in the data active = activation above about 15%;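 also: untransfected CHO-K1 host cells lacking M1 receptor as counterscreen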
CHRM1 antagonist = blocks human M1 muscarinic receptor | P11229 | CHO-K1 hM1, Fluo-8 calcium fluorescence, ACh EC80 antagonist | inhibition, % at 3 µM | 1.3% of 360,000 active | AID 588852;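 active = percent inhibition above its own plate's cutoff, namely the mean of that plate's compound wells plus 3 SD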;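 also: peak over basal fluorescence ratio during 140 s after agonist addition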
M1 PAM parental = counter-screen for M1 PAMs: effect in parental CHO-K1 cells. activation, % at 3 µM. 0.02% of 360,000 active. ATP EC20, Fluo-8 calcium fluorescence; 0% at ATP EC20, 100% at ATP max. AID 602247;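 active = activation above the run cutoff, the mean activation of all test compounds plus 3 SD, cut at about 40% in these data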;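 also: peak over basal fluorescence ratio in a 140 s read after ATP addition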
M1 PAM = positive allosteric modulators of human M1 muscarinic receptor. P11229. CHO-K1 hM1, Fluo-8 calcium fluorescence, ACh EC20; 0% = ACh EC20, 100% = maximal ACh. activation, % at 3 µM. 0.088% of 360,000 active; in the data active = activation above about 19%, passing the limit was not always enough
CHO-K1 Ca antag = counter-screen for M1 antagonists: effect in parental CHO-K1 cells; ATP-induced calcium, Fluo-8 fluorescence; inhibition, % at 3 µM; 0.6% of 360,000 active; AID 602250;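 active = inhibition above a per-plate cutoff, the plate's mean sample inhibition plus 3 SD, cut at about 24% in these data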
Of the large screens only hits and unclear results are named; the others gave an inactive call.

c1csc(CNc2nc(NCC3CCCCC3)c3sccc3n2)c1	none
Cc1nc2ccccc2cc1OCc1ccc(Cl)cc1	CHRM1 antagonist 21.6
COc1ccc(C(CC(=O)O)c2ccc3c(c2)OCO3)cc1 (configuration not stated)	none
CC1(C(=O)Nc2cnc3ccccc3c2)CCN1Cc1cc2ccccc2o1 (configuration not stated)	CHO-K1 Ca antag 35
c1ccc(CC[C@@H]2CC[C@@H](CCc3ccccc3)N2)cc1	CHRM1 antagonist 32
Cc1nnc(N2CCCC(C(=O)NCc3cccc(F)c3)C2)c2nn(-c3ccccc3)c(C)c12 (configuration not stated)	none
COc1ccc2nc(NC(=O)CN3CCOCC3)sc2c1	CHO-K1 Ca antag 26
Cn1nc(C(C)(C)C)cc1C(=O)N1CCCCC1c1cc(C(=O)Nc2ccccc2Cl)no1 (configuration not stated)	CHO-K1 Ca antag 24
Cc1nnc(SCc2cc(=O)n3[nH]cnc3n2)s1	CHO-K1 Ca antag 25
CCOC(=O)C1CCCN(c2cc(=O)n(Cc3ccc(F)cc3)c(=O)[nH]2)C1 (configuration not stated)	CHRM1 agonist 22.5
Nc1nnc(SCc2ccc(Cl)cc2)s1	CHRM1 antagonist 28
CCc1ccc(CNC(=O)C2CCCN(c3nnc(C)c4c(C)n(-c5ccccc5)nc34)C2)cc1 (configuration not stated)	CHRM1 antagonist 49
O=C(Nc1ccccc1)Nc1ccc(Cl)c(S(=O)(=O)N2CCOCC2)c1	CHO-K1 Ca ag 17.6
Cn1ncc([N+](=O)[O-])c1C(=O)Nc1ccc(C2CCCCC2)cc1	none
COc1ccc(S(=O)(=O)N2CCOCC2)cc1NC(=O)c1ccc(=O)[nH]c1	CHO-K1 Ca antag 54
COc1ccc(CCn2c(C(C)C)nc3c(c(=O)c4ccccc4n3C)c2=O)cc1	CHRM1 antagonist 39.0
NS(=O)(=O)c1ccc(NC(=S)N2CCN(Cc3ccc(Cl)c(Cl)c3)CC2)cc1	CHO-K1 Ca ag 19
Cc1ccc(OCCCCN2CCCCC2)c(C)c1	none
NCCNCCNCCN	none
N#CN(CC(N)=O)c1nc(N2CCCCC2)nc(N2CCCCC2)n1	CHO-K1 Ca antag 28
CCCS(=O)(=O)NC(=O)C1(C)CCCN(C(=O)c2ccccc2Br)C1 (configuration not stated)	none
Cc1ccc(CNC(=O)[C@H](Cc2ccccc2)NC(=O)C2CCNCC2)cc1	CHO-K1 Ca antag 30.6
Cc1ccc(NC(=O)COC(=O)C2CC2(Cl)Cl)cc1C (configuration not stated)	none
COc1cc(CN2CCN(C(O)(c3ccccc3)c3ccccc3)CC2)cc(OC)c1OC	CHRM1 antagonist 62
CCn1cc(/C=C(\NC(=O)c2ccc(OC)c(OC)c2)C(=O)NCCCN2CCOCC2)c2ccccc21	none
CC1(C(=O)NS(=O)(=O)c2ccc(Cl)cc2)CCN1C(=O)C1(c2ccc(Cl)cc2)CCC1 (configuration not stated)	none
CC1(C)CC(NS(=O)(=O)c2ccc3ccccc3c2)CC(C)(C)N1	none
O=C(c1cc2ccccc2cc1OCC(O)CN1CCCCC1)N1CCCCC1 (configuration not stated)	CHRM1 antagonist 32.8
C(#Cc1ccccc1)C[N+]1(CC#Cc2ccccc2)CCCC1	CHRM1 antagonist 39.3
CCOC(=O)c1cc2sccc2n1CC(=O)OC(C)C	M1 PAM 18.6
O=C(c1cccs1)N1CCN(C2CCN(Cc3ccccc3)CC2)CC1	CHRM1 antagonist 39
Cc1ccc(C2N(c3ccc(F)cc3)C(=O)C3CCCN32)cc1 (configuration not stated)	none
O=C(CCn1c(=S)oc2ccccc21)Nc1ccccc1F	CHO-K1 Ca antag 25.8
CCCCCn1nc(C(=O)OCC(=O)c2c(N)n(C)c(=O)n(C)c2=O)c2ccccc2c1=O	none
COc1ccc(C(=O)OC(C)C(=O)NC(C)CCc2ccccc2)cc1OC (configuration not stated)	none
CC(C)(C)C(=O)OCc1ccc(C2=CC(=O)CC(C)(C)C2=O)cc1	none
CC(C)NC(=O)c1ccc2c(c1)N(CC(=O)N1CCCC1)C(=O)C(C)(C)O2	none
O=C(CCCOc1ccccc1)Nc1cccc(S(=O)(=O)N2CCCCCC2)c1	none
COc1cc(C(=O)NC(=S)Nc2ccc3c(c2)OCO3)cc(OC)c1OC	none
COc1ccc(/C(O)=C2/C(=O)C(=O)N(CCCN(C)C)C2c2cccc(Cl)c2)cc1OC (configuration not stated)	none
Cc1cccc(C)c1NC(=O)CNC(=O)c1cccc(S(=O)(=O)NCc2cccs2)c1	none
CN(Cc1cn(Cc2ccc(Cl)cc2)nn1)C1CN(Cc2cn(Cc3ccc(Cl)cc3)nn2)S(=O)(=O)C1 (configuration not stated)	none (no result: CHRM1 agonist, CHRM1 antagonist, M1 PAM)
CN1C(=O)c2ccc(C(=O)Nc3ccc4c(c3)OCO4)cc2C1=O	CHO-K1 Ca antag 36.7
COCCNC(=O)c1cccc(OC2CCN(Cc3ccc(C(=O)OC)cc3)CC2)c1	CHRM1 agonist 19.2, CHRM1 antagonist 70.5
Cc1cccc(C)c1-n1nnnc1C(c1cccc2ccccc12)N1CCN(C/C=C/c2ccccc2)CC1 (configuration not stated)	none
CC(C)(C)OC(=O)CC[C@@H](C(=O)NCCCCCCCCCCC(=O)N1CCN(C(=O)OC(C)(C)C)CC1)n1cc(CCCCCNC(=O)OC(C)(C)C)nn1	none
Cc1c(C(=O)NCc2cccc(C(F)(F)F)c2)sc(=O)n1Cc1cccc(F)c1	none
CN(C)C(=O)/C(=C/c1ccc(-c2cccc([N+](=O)[O-])c2)o1)NC(=O)c1ccccc1	CHO-K1 Ca ag 22
O=C(NCCOC(=O)c1ccc(Cl)cc1)c1cccnc1	none
CCN(CC)c1ccc(/C=N/NC(=O)CNC(=O)c2ccc3c(c2)OCCO3)cc1	M1 PAM 31
O=C(c1ccc(O)c(Cl)c1)N1CCN(S(=O)(=O)c2ccccc2)CC1	none
O=C(Cc1ccccc1)N1CCc2ccccc21	none
CCOC(=O)[C@]12CCCC=C1N(Cc1ccc(Cl)cc1Cl)C(=O)[C@H](CC(=O)NCc1cccc3ccccc13)C2	none (no result: CHRM1 agonist, CHRM1 antagonist, M1 PAM)
Cc1onc(-c2ccccc2Cl)c1C(=O)NC(=S)Nc1ccc(C(C)(C)C)cc1	none
Oc1ccc(C[C@@H]2CNCCN2CCc2cc(C(F)(F)F)cc(C(F)(F)F)c2)cc1	M1 PAM 25.2
CCOC(=O)C1CCCN(C(=O)CSc2ccc(NC(C)=O)cc2)C1 (configuration not stated)	none
CCCOc1ccc(N2C(=O)CC(N3CCN(c4ccc([N+](=O)[O-])cc4)CC3)C2=O)cc1 (configuration not stated)	CHO-K1 Ca ag 24.7
